The values that follow come from PubChem BioAssay AID697 (Columbia University Molecular Screening Center, 2007).

Out of some 96,000 compounds screened, about 100 (0.1%) were called active.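 The calls were made as follows: active = activation at 2 µM above a set limit, the mean plus 5 SD (cut at about 37% in these data); inactive = the rest.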 The sample as a whole holds a higher share of actives than the screen did.

The target in the experiment is Tyrosine-protein phosphatase non-receptor type 22 (Homo sapiens) (UniProt Q9Y2R2). The experiment is described as follows: enhancers of human PTPN22 catalytic activity – biochemical, DiFMUP fluorescence, 2 µM, primary screen (AID 697). The settings on record: recombinant LYP, at 2 µM, hits give high values, 0 = plate median, 100 = signal doubled.
Tyrosine-protein phosphatase non-receptor type 22 (Homo sapiens), sequence (Q9Y2R2 whole entry, looked up): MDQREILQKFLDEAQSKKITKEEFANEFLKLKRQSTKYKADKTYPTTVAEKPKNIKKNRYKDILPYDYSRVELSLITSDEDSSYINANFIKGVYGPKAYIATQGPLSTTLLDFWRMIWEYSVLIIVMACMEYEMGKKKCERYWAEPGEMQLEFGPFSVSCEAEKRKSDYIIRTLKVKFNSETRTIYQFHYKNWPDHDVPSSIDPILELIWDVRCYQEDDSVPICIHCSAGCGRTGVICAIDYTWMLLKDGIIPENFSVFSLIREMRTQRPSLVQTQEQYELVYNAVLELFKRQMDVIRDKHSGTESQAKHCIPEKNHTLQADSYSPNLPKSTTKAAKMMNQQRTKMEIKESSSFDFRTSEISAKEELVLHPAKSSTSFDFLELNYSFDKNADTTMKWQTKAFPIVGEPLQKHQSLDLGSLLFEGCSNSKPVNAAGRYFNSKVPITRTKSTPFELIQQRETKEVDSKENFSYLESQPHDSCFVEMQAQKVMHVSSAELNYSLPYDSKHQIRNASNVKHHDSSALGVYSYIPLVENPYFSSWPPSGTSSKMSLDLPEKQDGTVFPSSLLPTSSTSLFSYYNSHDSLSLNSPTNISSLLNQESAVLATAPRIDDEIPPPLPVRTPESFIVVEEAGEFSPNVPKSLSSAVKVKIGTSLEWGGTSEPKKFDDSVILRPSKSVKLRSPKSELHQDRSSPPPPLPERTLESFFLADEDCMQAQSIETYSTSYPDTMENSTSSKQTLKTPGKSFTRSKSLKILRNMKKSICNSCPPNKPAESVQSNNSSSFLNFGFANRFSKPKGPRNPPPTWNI
`COc1ccc(C(=O)Cc2cnn(-c3ccccc3)c2)c(O)c1`: the activation was -3% (inactive).

For `COc1cc(C(=S)N2CCOCC2)cc(OC)c1OC(=O)c1cc([N+](=O)[O-])c(C)c([N+](=O)[O-])c1`, the activation is 7% (inactive).

As for `O=C(COc1ccc(S(=O)(=O)NCc2ccccc2)cc1)N1CCOCC1`, the activation is 2.4% (inactive).

Consider `COC(=O)C(C)Oc1ccc2c(-c3cccc([N+](=O)[O-])c3)cc(=O)oc2c1` (stereo unspecified), for which the activation was 0.1% (inactive).

Turning to `CCOC1CS(=O)(=O)CC1OCC` (stereo unspecified), the activation was 6.4% (inactive).

As to `O=C(CSCc1ccc([N+](=O)[O-])cc1)Nc1cccc(C(=O)Nc2ccccc2C(=O)O)c1`, the activation was 1.6% (inactive).

Regarding `C=CCN(C(=O)Nc1ccc2oc(C)nc2c1)c1ccccc1`, the activation was -7.1% (inactive).

In the case of `O=C(Nc1ccccc1F)c1cc(S(=O)(=O)N2CCCCC2)cs1`, the activation is -4.2% (inactive).

Regarding `Cc1ccc(C(=O)N/C(=C/C=C/c2ccccc2)C(=O)NCc2ccco2)cc1`, the activation is -2.3% (inactive).

Consider `CCOc1ccc(-c2nc(C)sc2CC(=O)O)cc1`, for which the activation is 14.3% (inactive).

Turning to `COc1ccc(NS(=O)(=O)c2ccc(NC(=S)NC(=O)CC(C)C)cc2)cc1`, the activation was 4.5% (inactive).

For `CC(Oc1ccc(-c2ccccc2)c(F)c1)c1ccn(S(=O)(=O)c2cccc3ccccc23)n1` (stereo unspecified), the activation is -6.9% (inactive).

With `Cc1ccc(S(=O)(=O)N2CCC(C(=O)NCC3CCCO3)CC2)cc1` (stereo unspecified), the activation was 0.4% (inactive).

Consider `COc1ccc2c(c1)cc1n2CCN=C1NN`, for which the activation was 0.1% (inactive).

For `COC(=O)C1=C(C(=O)OC)C2(OC1c1ccc(Br)cc1)C(=O)c1ccccc1C2=O` (stereo unspecified), the activation is -2.6% (inactive).

With `Cc1sc(NC(=O)C2C3CCC(O3)C2C(=O)O)c(C(=O)OC(C)C)c1-c1ccc(Cl)cc1` (stereo unspecified), the activation is -4.2% (inactive).

For `O=C(/C=C/c1cccs1)c1cc(Cl)ccc1OC(=O)N1CCOCC1`, the activation is 2.4% (inactive).

With `Cc1cccc(NC(=O)c2ccc(OCC(=O)NCc3ccccc3)cc2)c1C`, the activation was 6% (inactive).

As for `COc1cccc2cc(C(=O)N3CCN(C(=O)c4ccccc4)CC3)c(=O)oc12`, the activation was 17.4% (inactive).

For the molecule `CCN(CC)C(=O)CSc1nc2ccccc2o1`, the activation was 8.6% (inactive).

For the molecule `Cc1ccccc1NC(=O)c1cc(S(=O)(=O)N2CCOCC2)cs1`, the activation is 38% (active).

`O=S(=O)(c1cccc2nonc12)N1CCN(c2cccc(Cl)c2)CC1`: the activation was 8.3% (inactive).

`O=C(Nc1ccc2c(c1)CCC2)c1cccc(S(=O)(=O)N2CCN(c3ccc(F)cc3)CC2)c1`: the activation is -11.2% (inactive).

As to `Cc1nc(NC2=NC(C(=O)Nc3ccc(Cl)cc3)CC(=O)N2)nc2ccccc12` (stereo unspecified), the activation is -2.8% (inactive).

Turning to `CCCCCc1ccc(-c2ccc(C(=O)O)cc2)nc1`, the activation is -8.9% (inactive).

Take `CC(C)C(=O)NC(NC(=S)NC1CCS(=O)(=O)C1)C(Cl)(Cl)Cl` (stereo unspecified): the activation was -11.6% (inactive).

Consider `Cc1ccccc1-n1c(C)cc(/C=C2\NC(=O)NC2=O)c1C`, for which the activation is 12.1% (inactive).

In the case of `Cc1ccccc1OCc1nnc(SCC(=O)N2c3ccccc3Sc3ccc(Cl)cc32)o1`, the activation is 4.7% (inactive).

Turning to `Cc1cc(C)n2nc(C(=O)NC(C)(C)C)nc2n1`, the activation was 3.4% (inactive).

In the case of `Cn1ncc2c(Nc3cccc4ccccc34)ncnc21`, the activation is -5% (inactive).

`CC(C)NC(=O)c1ccccc1S(=O)c1ccccc1C#N` (stereo unspecified): the activation is 4% (inactive).

`Cc1ccc(C(=O)Nc2ccccc2C(=O)NC2CCCCC2)cc1S(=O)(=O)N1CCOCC1`: the activation is -0.7% (inactive).

`Cc1ccc(-n2c(=O)c(C#N)cc3c(=O)n4ccccc4nc32)cc1C`: the activation is 5.7% (inactive).

For the molecule `FC(F)(F)c1cc(C(F)(F)F)c2ccc(N3CCN(c4ccccc4)CC3)nc2n1`, the activation was 2.8% (inactive).

In the case of `COc1ccc(OC(C)C(=O)Nc2cccnc2)cc1` (stereo unspecified), the activation is 6.9% (inactive).

`CCn1c(-c2ccoc2C)n[nH]c1=S`: the activation was 7.5% (inactive).

In the case of `O=C(CCN1C(=O)c2ccccc2C1=O)Nc1cccc(F)c1`, the activation is 7.2% (inactive).

Regarding `Cc1c(Nc2cc(N3CCCC(C)C3)c3nonc3c2[N+](=O)[O-])c(=O)n(-c2ccccc2)n1C` (stereo unspecified), the activation is 3.1% (inactive).

Consider `O=C(Nc1cc2ccccc2oc1=O)C1CCCCC1`, for which the activation is -7.9% (inactive).

On to `O=C(CN1CCN(c2ccc(Cl)cc2)CC1)N1CCCC1`, for which the activation was -12% (inactive).

For `CCCCNC(=O)c1onc(CSc2cccc(OC)c2)c1C(=O)O`, the activation is 4.5% (inactive).

Take `COc1ccc(N(CC(=O)NC2CCCCC2)C(=O)CNC(=O)c2ccco2)c(OC)c1`: the activation is 9.4% (inactive).

Turning to `Cc1ccc(-c2nc3ccccc3[nH]2)cc1NC(=O)c1sc2ccccc2c1Cl`, the activation is -22.6% (inactive).

In the case of `N#C/C(=C/c1ccc(Cl)cc1)NC(=O)c1ccccc1`, the activation is -6.7% (inactive).

Turning to `COc1cc(/C=C2/C(=O)ON=C2C)ccc1OCc1ccccc1F`, the activation was 6.2% (inactive).

With `CN(C)c1ccc(NC(=S)N(CCc2ccccc2)C2CC(=O)N(c3c(Cl)cccc3Cl)C2=O)cc1` (stereo unspecified), the activation was -8.5% (inactive).
